Test results reported in PubChem BioAssay (NCI).
This is part of a sample that, as a whole, favours compounds with a hit. Of some 83,000 tested, about 20% had one in any assay.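 96-well plates, one dose, 48 hours. Percent growth reported; active if below 10.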 A number with no mark means an inactive call. Calls of active or inactive are those of the source.

What was measured:
Assay in all cases: NCI-60 one-dose screen, 48 h (100 = growth as untreated, 0 = no growth, -100 = all killed)
Conditions in all cases: 10 µM unless noted
[1] = tested on: NCI-H23 lung
[2] = tested on: NCI-H226 lung
[3] = tested on: NCI-H322M lung
[4] = tested on: HOP-62 NSCLC
[5] = tested on: NCI-H460 lung
[6] = tested on: NCI-H522 lung
[7] = tested on: A549/ATCC NSCLC
[8] = tested on: 786-0 renal
[9] = tested on: DU-145 prostate
[10] = tested on: MALME-3M melanoma
[11] = tested on: MDA-MB-231 breast
[12] = tested on: RXF 393 renal
[13] = tested on: SF-268 CNS
[14] = tested on: SF-295 CNS
[15] = tested on: UACC-257 melanoma
[16] = tested on: M14 melanoma
[17] = tested on: HCT-15 colon
[18] = tested on: K-562 leukemia
[19] = tested on: SF-539 CNS
[20] = tested on: COLO 205 colon

SMILES | growth [1] [%] | growth [2] [%] | growth [3] [%] | growth [4] | growth [5] | growth [6] | growth [7] [%] | growth [8] [%] | growth [9] | growth [10] | growth [11] | growth [12] | growth [13] [%] | growth [14] [%] | growth [15] [%] | growth [16] | growth [17] [%] | growth [18] | growth [19] [%] | growth [20] [%]
Cc1ccc(NC(=O)CSc2nnc3n(Cc4ccccc4)c(=O)c4c(C)c(C(N)=O)sc4n23)cc1 | 78.4 | 28.9 | 46.2 | -7.47% (active) | -40.9% (active) | 31.5% | 77.7 | 16.9 | 39% | 11.4% | -6.14% (active) | 79.9% | 55.8 | 53 | 56.4 | 60.5% | 84.4 | – | – | –
C=C(C)[C@@H]1C/C=C(/C=O)CC[C@@H]2O[C@@]2(C)CC/C=C(\C)CC1 | 116 | 98.9 | 91 | 110% | 98.7% | 186% | 104 | 106 | 112% | – | 111% | 104% | 112 | – | 141 | 115% | – | 136% | 105 | –
CNc1ccc(CSc2ccc(Cl)cc2)cc1 | 108 | 84.6 | 123 | 87.4% | 105% | 75.6% | 93.6 | 71 | 127% | – | 103% | 111% | 96.3 | – | 97.4 | 103% | – | 82% | 98.2 | –
CC/C(=C\c1ccc(N(C)C)cc1)c1nc2ccccc2c(=O)[nH]1 | 121 | 110 | 104 | 108% | 102% | 103% | 98 | 94.6 | 105% | 144% | 91.2% | 99.6% | 92.9 | – | 111 | 121% | 99.8 | 71.4% | 106 | –
CCC(C)CC(CC)NCCN1CCN(C(CC)CC(C)CC)C1=S (stereo not given) | 42.5 | 47 | 78.8 | 29.1% | 9.44% (active) | -12% (active) | 50.2 | 56.5 | 29.5% | -33.8% (active) | -12.4% (active) | – | 61.8 | 56.1 | 39.5 | -47.3% (active) | 22.5 | – | 69.2 | –
C/C(=N/N=C(N)N)c1ccc(N)cc1 | 100 | 102 | 79.2 | 91.5% | 106% | 91.5% | 103 | 96 | 107% | 115% | 104% | 98.5% | 114 | – | 150 | 95.9% | 115 | 94.6% | 96.3 | –
CC(C)(C)c1ccc(S(=O)(=O)O)s1 | 115 | 107 | 111 | 99% | 106% | 89.6% | 99.2 | 95.6 | 108% | – | 93.1% | 105% | 102 | – | 117 | 107% | 107 | 77% | 99.3 | –
NC(N)=N/N=C(/c1ccccc1)c1ccc(Cl)cc1 | 83.9 | 88.8 | 57.7 | 85% | 52.3% | 59.5% | 68.3 | 69.1 | 83% | 115% | 105% | 94.9% | 62.2 | – | 38.4 | 59.6% | 56.6 | 42.5% | 93.3 | –
COc1cc(/C=C/c2nnc(-c3cc(-c4ccccc4)n[nH]3)o2)cc(OC)c1OC | 92.6 | 100 | 106 | 102% | 107% | 85.4% | 97.5 | 118 | 108% | 98.3% | 111% | 111% | – | 105 | 105 | 127% | 102 | 98.2% | 92.6 | –
Cc1nn(-c2ccccc2)c2nc3c(nc12)C(=O)CCC3 | 80.4 | 107 | 93.1 | 92.9% | 104% | 74% | 92.9 | 88.5 | 104% | 98% | 108% | 116% | 103 | – | 99.8 | 106% | – | – | – | –
C=C(C)[C@H]1CC/C(C)=C/CC[C@]2(C)O[C@H]2CC/C(COC(C)=O)=C\C1=O | 103 | 130 | 87.3 | 102% | 116% | 109% | 37.7 | 92.1 | 140% | – | 98.4% | 105% | 115 | – | 128 | 105% | 109 | 95.8% | 117 | –
Cc1c(C(N)=O)sc2nc(SCC(=O)Nc3ccc(Cl)cc3)n(-c3ccccc3)c(=O)c12 | 106 | 108 | 105 | 109% | 106% | 89.2% | 116 | 104 | 120% | 159% | 93.1% | 95.8% | 101 | – | 104 | 104% | 121 | 84.2% | 110 | –
CCn1c2ccccc2c2ccc(C(C)=O)cc21 | 101 | 91.8 | 126 | 103% | 108% | 96.6% | 103 | 102 | 93.5% | 113% | 114% | 105% | 90.8 | 116 | 108 | 105% | 107 | – | 96.5 | –
COc1ccc(C(=O)C(C)Br)cc1OC (stereo not given) | 90.7 | 96.1 | 99 | 106% | 103% | -10.4% (active) | – | 95.5 | 107% | 97.2% | 90% | 102% | 90.9 | 102 | 80.1 | 97.5% | 46.4 | 59.2% | 92.9 | 23.3
O=C(/C=C/c1cc2ccccc2[nH]c1=O)c1ccc(O)cc1 | 56.9 | 98.7 | 51.8 | 42.5% | 1.97% (active) | -44.1% (active) | – | 62.6 | -44.1% (active) | 83.7% | 59.5% | 0.37% (active) | 20.4 | 54 | 92.6 | 76% | 35.2 | 5.94% (active) | 23.3 | 105
COc1ccc2c(c1)nc(N)c1c3cc(C)c(C)cc3cn21 | 80.4 | 86.8 | 94 | 84.7% | 48.4% | 19.6% | 79.4 | 91.2 | – | 76.5% | 84.6% | 78.1% | 75.6 | 64.3 | 83.7 | 57.5% | 48.7 | – | 95.7 | –
Cn1cc(-c2csc(-c3c[nH]c4ncccc34)n2)c2cc(F)cnc21 | 74 | 73.5 | 70.7 | 79.5% | 61.3% | 86.8% | 85.3 | 90.5 | – | 95.5% | 57% | 59.8% | 91.7 | 74.3 | 96.2 | 58.7% | 61.3 | – | 90.9 | –
